Among the data in PubChem BioAssay (EPA / NIEHS) are AC50 and outcome values, retold here.

Values joined by “and” are separate entries in the source; they are usually repeats but may differ in a detail not shown here. Equal entries are not always repeated. Active and inactive are the calls of the source. How the source made its calls: active means hit-call score of the fitted dose curve at least 0.9, where 1 is the maximum; inactive means score below 0.9.

Read-out in the first assay: Monocyte Chemoattractant Protein-1 (MCP1), CCL2 (gene 6347)
In words: BSK_4H_MCP1: BioMAP Diversity Plus: 4H Assay for Monocyte Chemoattractant Protein-1 (MCP1) Biomarker Activity (AID 2283018). The conditions noted are these: primary human endothelial cells (HUVEC); actives raise or lower the signal. A digest of the protocol: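 Readout: MCP-1 ELISA on compound-treated HUVEC, sampled 24 h post-dosing. Baseline and negative control DMSO; bidirectional fit. Overt toxicity checked alongside by sulforhodamine B protein staining at time of biomarker measurement.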
On to `Oc1ccc(Nc2ccccc2)cc1`, for which the AC50 (commonly the concentration giving half of the maximal activity seen) is 9.6 µM (active).

For `NC(=O)C(F)(F)C(F)(F)C(F)(F)C(F)(F)F`, the result was inactive.

On to `FC(F)(F)C(F)(F)C(F)(F)C(F)(F)CCI`, for which the result was inactive.

`CCCCCCCCC(F)(F)C(F)(F)C(F)(F)C(F)(F)C(F)(F)C(F)(F)F`: the outcome was inactive.

For the compound `C=CC(=O)OCC(F)(F)C(F)(F)C(F)(F)C(F)(F)C(F)(F)C(F)(F)C(F)(F)F`, the outcome was inactive.

On to `Nc1ccc([N+](=O)[O-])cc1O`, for which the outcome was inactive.

In the case of `FC(F)(F)C(F)(F)C(F)(F)C(F)(F)C(F)(F)C(F)(F)C(F)(F)C(F)(F)F`, the result was inactive.

For `O=C(O)C(F)(OC(F)(F)C(F)(OC(F)(F)C(F)(F)C(F)(F)F)C(F)(F)F)C(F)(F)F` (configuration not stated), the outcome was inactive.

Take `Cc1ccc(S(=O)(=O)OCC(F)(F)C(F)(F)C(F)(F)C(F)(F)C(F)(F)C(F)F)cc1`: the result was inactive.

On to `CCCCNc1ccccc1`, for which the result was inactive.

In the case of `CCO[Si](CCC(F)(F)C(F)(F)C(F)(F)C(F)(F)C(F)(F)C(F)(F)F)(OCC)OCC`, the result was inactive.

For `CCc1ccc(C(c2ccc(CC)cc2)C(Cl)Cl)cc1`, the AC50 was 10.7 µM (active).

Consider `O=C(O)C=C(C(F)(F)F)C(F)(F)F`, for which the result was inactive.

With `CCN(CC)c1ccc2c(C)cc(=O)oc2c1`, the outcome was inactive.

For the compound `C=CC(F)(F)C(F)(F)C(F)(F)C(F)(F)C(F)(F)C(F)(F)C(F)(F)C(F)(F)F`, the outcome was inactive.

Take `CCc1c(Br)c(Br)c(Br)c(Br)c1Br`: the result was inactive.

Regarding `OCC(F)(F)C(F)(F)C(F)(F)F`, the outcome was inactive.

For `CCCCC(CC)COP(=O)(O)OCC(CC)CCCC` (configuration not stated), the result was inactive.

Consider `O=C(O)C(F)(F)C(F)(F)F`, for which the result was inactive.

For `C=CC/C=C/C/C=C/C/C=C/C`, the outcome was inactive.

As for `C=C(C)C(=O)OCC(F)(F)C(F)(F)C(F)(F)C(F)(F)C(F)(F)C(F)(F)C(F)(F)F`, the result was inactive.

Read-out in the next assay: Human Leukocyte Antigen - DR isotype (HLADR), HLA-DRA (gene 3122)
In words: BSK_3C_HLADR: BioMAP Diversity Plus: 3C Assay for Human Leukocyte Antigen - DR isotype (HLADR) Biomarker Activity (AID 2283019).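 On outcome: ELISA of cell-surface HLA-DR on HUVEC 24 h after dosing.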 The conditions noted are these: primary human endothelial cells (HUVEC); actives raise or lower the signal. In short, it runs like this:
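Primary human umbilical vein endothelial cells (3C system) were dosed with compound and cell-surface HLA-DR was quantified by ELISA at 24 h. Activity was fitted bidirectionally against DMSO as negative control and baseline.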
Take `Oc1ccc(Nc2ccccc2)cc1`: the half-maximal activity concentration (AC50) was 20 µM (active).

On to `NC(=O)C(F)(F)C(F)(F)C(F)(F)C(F)(F)F`, for which the outcome was inactive.

As to `FC(F)(F)C(F)(F)C(F)(F)C(F)(F)CCI`, the outcome was inactive.

On to `CCCCCCCCC(F)(F)C(F)(F)C(F)(F)C(F)(F)C(F)(F)C(F)(F)F`, for which the outcome was inactive.

Take `C=CC(=O)OCC(F)(F)C(F)(F)C(F)(F)C(F)(F)C(F)(F)C(F)(F)C(F)(F)F`: the outcome was inactive.

`Nc1ccc([N+](=O)[O-])cc1O`: the result was inactive.

Regarding `FC(F)(F)C(F)(F)C(F)(F)C(F)(F)C(F)(F)C(F)(F)C(F)(F)C(F)(F)F`, the outcome was inactive.

As to `O=C(O)C(F)(OC(F)(F)C(F)(OC(F)(F)C(F)(F)C(F)(F)F)C(F)(F)F)C(F)(F)F` (configuration not stated), the outcome was inactive.

As for `Cc1ccc(S(=O)(=O)OCC(F)(F)C(F)(F)C(F)(F)C(F)(F)C(F)(F)C(F)F)cc1`, the result was inactive.

As to `CCCCNc1ccccc1`, the result was inactive.

Take `CCO[Si](CCC(F)(F)C(F)(F)C(F)(F)C(F)(F)C(F)(F)C(F)(F)F)(OCC)OCC`: the result was inactive.

On to `CCc1ccc(C(c2ccc(CC)cc2)C(Cl)Cl)cc1`, for which the AC50 is 11.8 µM (active).

As to `O=C(O)C=C(C(F)(F)F)C(F)(F)F`, the half-maximal activity concentration (AC50) is 30 µM (active) and 47.7 µM (active).

`CCN(CC)c1ccc2c(C)cc(=O)oc2c1`: the AC50 is 31.3 µM (active).

With `C=CC(F)(F)C(F)(F)C(F)(F)C(F)(F)C(F)(F)C(F)(F)C(F)(F)C(F)(F)F`, the outcome was inactive.

Consider `CCc1c(Br)c(Br)c(Br)c(Br)c1Br`, for which the outcome was inactive.

Take `OCC(F)(F)C(F)(F)C(F)(F)F`: the result was inactive.

Take `CCCCC(CC)COP(=O)(O)OCC(CC)CCCC` (configuration not stated): the outcome was inactive.

`O=C(O)C(F)(F)C(F)(F)F`: the result was inactive.

With `C=CC/C=C/C/C=C/C/C=C/C`, the outcome was inactive.

Take `C=C(C)C(=O)OCC(F)(F)C(F)(F)C(F)(F)C(F)(F)C(F)(F)C(F)(F)C(F)(F)F`: the result was inactive.
